PubChem BioAssay
“And” between values parts separate entries of the source, which are not always exact repeats. Identical values can stand only once. Results filed as inconclusive are left out. The source made the active and inactive calls.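 How the source made its calls, unless noted: active means mean z-score across replicates of 1.96 or higher in either the MELAS or the Rieske mutant cell line; inactive means the rest.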

Columns and labels:
[1] = SU-DIPG-VI glioma cell viability, MIPE4.0 library, CellTiter-Glo luminescence, qHTS (AID 1347066; cut-off not given, nearly all actives have AC50 up to about 30 µM;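 further: cells exposed to compound for 48 hours before readout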); conditions: CellTiter-Glo ATP luminescence
[2] = sensitizers of A549 cells to miR-34 induction, primary screen, imaging, A549 dox-inducible miR-34, nuclei and caspase counts (AID 1347080;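 active means compounds whose cell count with miR-34 switched on is under 0.7 times the count with it off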); conditions: A549 miR-34 inducible, Hoechst nuclei count, 48 h
[3] = phospholipid biosynthesis inhibitors in animal cells, primary screen, cell-based, LOPAC library, screen 4 (AID 1347384; call rule not given here); conditions: phospholipid biosynthesis inhibition screen, at 10 µM
[4] = survival rescue of mitochondrial mutant cells in low glucose, primary screen, MELAS cybrids, Rieske KO mouse fibroblasts, CellTiter-Glo (AID 1508586);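 further: z relative to plate mean and SD of compound and empty wells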
[5] = target: NAD(+) hydrolase SARM1 (Homo sapiens) (UniProt Q6SZW1); experiment: SARM1 TIR NADase inhibitors, cell lysate, NAD-Glo luminescence (AID 1508614;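 active means compound whose remaining NAD level is above about 45 nM, limit read from the data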); conditions: SAM-TIR HEK293T lysate NADase, at 1 µM, stronger effect = higher value
[6] = target: Mitogen-activated protein kinase 7 (Homo sapiens) (UniProt Q13164); experiment: ERK5 transactivation activators in reporter cells, primary screen, cell-based, HTS (AID 1508626;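 active means luciferase signal above three times the same-plate solvent-only control wells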;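 further: luciferase driven by Gal4-ERK5 fusion binding five Gal4 sites before minimal TATA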); conditions: HeLa Gal4-ERK5 transactivation, 18 h, at 5 µM, stronger effect = higher value
[7] = viability rescue of complex I mutant cybrids, primary screen, cell-based, galactose medium, ATP luminescence (AID 1645843;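 active means z-score of at least 1.8 in each of two replicates, scored against plate mean and spread of sample wells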;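 further: positive z means more ATP and so rescue of galactose-driven cybrid death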); conditions: complex I mutant cybrid cells, 72 h, stronger effect = higher value
[8] = SU-DIPG-XXV glioma cell viability, MIPE5.0 library, qHTS (AID 1347068; cut-off not given, nearly all actives have IC50 up to about 30 µM)
[9] = stronger effect = lower value, cell number ratio, induced over uninduced
[10] = measured here: relative caspase fold change +Dox/-Dox
[11] = measured here: total cells with miR-34 induction, stronger effect = lower value
[12] = measured here: total cells without miR-34 induction
[13] = MELAS cybrid survival, CellTiter-Glo 48 h, stronger effect = higher value
[14] = Rieske KO mouse fibroblast survival, CellTiter-Glo 72 h

Chain of NAD(+) hydrolase SARM1 (Homo sapiens) (Q6SZW1 whole entry, looked up, the tested form may be a part): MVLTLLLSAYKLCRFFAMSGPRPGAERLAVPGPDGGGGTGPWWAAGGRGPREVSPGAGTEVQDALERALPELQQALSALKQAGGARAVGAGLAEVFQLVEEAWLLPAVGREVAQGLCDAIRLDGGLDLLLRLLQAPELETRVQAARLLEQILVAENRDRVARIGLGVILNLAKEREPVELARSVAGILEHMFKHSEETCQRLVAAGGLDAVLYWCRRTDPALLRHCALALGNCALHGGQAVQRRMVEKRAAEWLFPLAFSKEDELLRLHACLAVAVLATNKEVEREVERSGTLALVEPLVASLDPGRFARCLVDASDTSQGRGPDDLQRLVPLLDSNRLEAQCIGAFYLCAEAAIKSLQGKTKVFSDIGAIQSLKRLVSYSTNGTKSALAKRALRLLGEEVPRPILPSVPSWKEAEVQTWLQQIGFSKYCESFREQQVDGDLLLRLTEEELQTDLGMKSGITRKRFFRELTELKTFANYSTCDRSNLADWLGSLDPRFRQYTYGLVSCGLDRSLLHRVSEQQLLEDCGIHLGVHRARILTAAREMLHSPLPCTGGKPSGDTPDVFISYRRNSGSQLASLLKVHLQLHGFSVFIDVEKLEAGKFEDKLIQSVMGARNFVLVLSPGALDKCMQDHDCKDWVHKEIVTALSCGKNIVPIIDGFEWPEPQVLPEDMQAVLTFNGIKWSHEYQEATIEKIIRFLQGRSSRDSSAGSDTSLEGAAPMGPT
Chain of Mitogen-activated protein kinase 7 (Homo sapiens) (Q13164 whole entry, looked up, the tested form may be a part): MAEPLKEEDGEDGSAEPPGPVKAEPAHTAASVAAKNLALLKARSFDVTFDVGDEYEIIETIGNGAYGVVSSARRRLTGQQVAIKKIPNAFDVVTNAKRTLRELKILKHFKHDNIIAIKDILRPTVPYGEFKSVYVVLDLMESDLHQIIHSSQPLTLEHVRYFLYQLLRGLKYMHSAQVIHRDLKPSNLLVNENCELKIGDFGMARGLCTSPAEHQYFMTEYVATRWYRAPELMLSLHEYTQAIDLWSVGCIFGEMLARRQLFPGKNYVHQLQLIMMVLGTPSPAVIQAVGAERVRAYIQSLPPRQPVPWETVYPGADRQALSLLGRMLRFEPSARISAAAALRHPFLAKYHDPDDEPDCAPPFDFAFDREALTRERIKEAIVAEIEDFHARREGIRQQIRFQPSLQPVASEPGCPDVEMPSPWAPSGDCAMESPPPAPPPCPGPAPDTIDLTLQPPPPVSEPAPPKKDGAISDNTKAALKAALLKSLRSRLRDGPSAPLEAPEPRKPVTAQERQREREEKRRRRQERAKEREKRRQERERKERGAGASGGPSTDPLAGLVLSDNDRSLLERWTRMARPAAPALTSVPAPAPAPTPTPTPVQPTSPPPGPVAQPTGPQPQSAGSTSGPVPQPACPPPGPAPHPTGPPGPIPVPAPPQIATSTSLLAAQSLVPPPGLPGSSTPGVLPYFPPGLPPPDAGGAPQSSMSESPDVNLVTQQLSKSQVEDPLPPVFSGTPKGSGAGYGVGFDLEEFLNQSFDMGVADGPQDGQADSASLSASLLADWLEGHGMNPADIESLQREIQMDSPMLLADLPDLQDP

SMILES | outcome [1] | fold change [2, 9] | fold change [2, 10] | cell count [2, 11] | cell count [2, 12] | outcome [3] | z-score [4, 13] | z-score [4, 14] | remaining NAD [5] | luciferase signal [6] | z-score [7] | outcome [8]
COCCCC/C(=N\OCCN)c1ccc(C(F)(F)F)cc1 | inactive | 0.98 (inactive) and 0.926 (inactive) and 0.976 (inactive) | 1.02 and 0.609 and 0.939 | 9020 and 8820 and 7770 | 9200 and 9520 and 7960 | inactive | 0.622 (inactive) | -0.626 | 10 nM (inactive) | 88 AU (inactive) | -0.665 (inactive) and -0.645 (inactive) | –
COC(=O)C1=C(C)NC(C)=C(C(=O)OC(C)C)C1c1cccc2nonc12 (configuration not stated) | inactive | – | – | 7780 and 7900 and 7270 | – | – | -0.382 (inactive) and 0.324 (inactive) | 1.22 and 0.935 | 10 nM (inactive) | – | 1.15 (inactive) | –
Cc1ncc([N+](=O)[O-])n1CCO | inactive | – | – | – | – | – | -0.252 (inactive) and -0.693 (inactive) and 0.0516 (inactive) | 0.34 and -0.0287 and -0.879 | 10 nM (inactive) | 56 AU (inactive) | 1.04 (inactive) and 0.355 (inactive) | –
CC(C)(Sc1cc(C(C)(C)C)c(O)c(C(C)(C)C)c1)Sc1cc(C(C)(C)C)c(O)c(C(C)(C)C)c1 | inactive | 0.81 (inactive) and 0.886 (inactive) and 0.877 (inactive) | 1.96 and 0.704 and 3.16 | 8410 and 8070 and 11000 | 10400 and 9110 and 12500 | – | -0.245 (inactive) and 0.14 (inactive) | -0.773 and -0.118 | 10 nM (inactive) | 40 AU (inactive) | – | inactive
O=C(c1ccc(F)cc1)C1CCN(CCn2c(=O)[nH]c3ccccc3c2=O)CC1 | inactive | – | – | – | – | inactive | -0.256 (inactive) and 0.859 (inactive) and 1.46 (inactive) | 0.928 and -0.102 and 0.875 | 10 nM (inactive) | – | 0.47 (inactive) and 0.155 (inactive) and 0.975 (inactive) | –
CN(C)CCC=C1c2ccccc2C=Cc2ccccc21 | inactive | – | – | – | – | inactive | -1.05 (inactive) and 0.34 (inactive) | -0.783 and 0.18 | 10 nM (inactive) | 52 AU (inactive) | -1.16 (inactive) | inactive
CC(=O)OC(C)C[N+](C)(C)C (configuration not stated) | – | 0.996 (inactive) and 0.9 (inactive) and 0.916 (inactive) | 1.55 and 1.24 and 1.41 | 9370 and 9670 and 11300 | 9400 and 10700 and 12300 | inactive | -0.509 (inactive) | 0.138 | 10 nM (inactive) | 104 AU (inactive) | 0.455 (inactive) | –
